Reference: PubChem BioAssay AID1347418 (Sanford-Burnham Center for Chemical Genomics, 2020)
Out of some 1,300 compounds screened, about 750 (58%) were called active. This is one part of the list.

target: Sulfhydryl oxidase 1 (Homo sapiens) (UniProt O00391); assay: QSOX1 enzyme inhibitors, primary screen, biochemical, ROS-Glo H2O2 luminescence, HTS (AID 1347418); conditions: recombinant QSOX1, ROS-Glo H2O2 luminescence; at 12.5 µM; stronger effect = higher value; active = any value above zero
Sequence (O00391 whole entry, looked up): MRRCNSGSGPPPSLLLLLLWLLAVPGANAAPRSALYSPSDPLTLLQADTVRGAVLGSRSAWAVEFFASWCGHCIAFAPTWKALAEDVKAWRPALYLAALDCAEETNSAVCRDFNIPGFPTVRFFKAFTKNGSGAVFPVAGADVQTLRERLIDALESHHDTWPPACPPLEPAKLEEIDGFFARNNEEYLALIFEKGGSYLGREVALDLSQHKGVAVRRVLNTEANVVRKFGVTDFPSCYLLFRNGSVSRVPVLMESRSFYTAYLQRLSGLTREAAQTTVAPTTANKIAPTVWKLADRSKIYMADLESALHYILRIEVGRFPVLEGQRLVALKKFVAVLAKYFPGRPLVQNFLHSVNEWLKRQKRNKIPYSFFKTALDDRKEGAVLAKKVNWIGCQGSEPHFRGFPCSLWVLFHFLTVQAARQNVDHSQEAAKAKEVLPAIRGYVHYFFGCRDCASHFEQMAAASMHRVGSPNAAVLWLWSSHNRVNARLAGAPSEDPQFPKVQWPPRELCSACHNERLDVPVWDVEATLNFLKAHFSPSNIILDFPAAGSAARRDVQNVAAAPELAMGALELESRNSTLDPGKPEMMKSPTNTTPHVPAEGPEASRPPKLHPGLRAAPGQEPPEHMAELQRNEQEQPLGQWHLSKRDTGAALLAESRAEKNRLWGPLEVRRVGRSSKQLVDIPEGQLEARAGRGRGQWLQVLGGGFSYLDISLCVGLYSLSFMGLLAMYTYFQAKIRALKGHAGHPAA

inhibition, inactive:
CCCCCCN(CCCCCC)C(=O)Cc1c(-c2ccc(F)cc2)[nH]c2ccccc12 -2.9%
C[C@]12CCC(=O)C=C1CC[C@@H]1[C@@H]2[C@@H](O)C[C@@]2(C)[C@H]1CC[C@]2(O)C(=O)CO -7.5%
CCCC(CCC)C(=O)O -0.3%
CNC1(C)C2CCC(C2)C1(C)C (configuration not stated) -2%
NCCCNCCCCNCCCN -1.8%
COc1ccc(/C=C2\COc3ccc(C)cc3C2=O)cc1O -1.7%
CN1CCC2(CCN3CCc4c(oc5ccccc45)C3C2)N(C)C1=O (configuration not stated) -6.5%
O=c1oc(Cl)c(Cl)c2ccccc12 -1.8%
NCCCC(N)(C(=O)O)C(F)F (configuration not stated) -2.3%
CCn1c(=O)[nH]c2cc(Cl)c(Cl)cc21 -5.4%
CC(C)NCC(O)COc1ccc(CC(N)=O)cc1 (configuration not stated) -2%
S=C(Nc1ccccc1)Nc1nccs1 -0.6%
C=CCNc1ncnc2ccc(Br)cc12 -1.1%
NCCC1CCCC(CCN)N1 (configuration not stated) -5.7%
CCOC(=O)C(C)(C)Oc1ccc(Cl)cc1 -1.7%
COc1nc(C)nc(Cl)c1NC1=NCCN1 -8.3%
NC(Cc1cccc(-c2ccccc2CP(=O)(O)O)c1)C(=O)O (configuration not stated) -2%
C[C@@H]1C(=O)NC2=Nc3cccc(Cl)c3CN21 -4.6%
NC1CCN(c2cccc(Cl)n2)CC1 -5.8%
Cc1[nH]c(=O)c(C#N)cc1-c1ccncc1 -3.2%
NS(=O)(=O)C1=[C+]C=[C+]c2c1c([N+](=O)[O-])cc1nc([O-])c([O-])nc21 -4.9%
CC(C)(C=O)Cc1cc(C(C)(C)C)c(O)c(C(C)(C)C)c1 -0.1%
CCCOc1ccccc1-c1nc2n[nH]nc2c(=O)[nH]1 -3%
NCCCC(=O)O -4%
CCN(CC)CCNC(=O)c1cc(S(C)(=O)=O)ccc1OC -3.2%
CCN(Cc1ccncc1)C(=O)C(CO)c1ccccc1 (configuration not stated) -4.5%
O=C(O)c1cccnc1C(=O)O -3%
CCN(CC)CCNC(=O)c1ccc(NS(C)(=O)=O)cc1 -0.3%
Cc1cccc(C)c1OCC(C)N (configuration not stated) -0.4%
O=C(O)C1CCCN(CCC=C(c2ccccc2)c2ccccc2)C1 (configuration not stated) -3.9%
CSc1ccc2c(c1)C(N1CCN(C)CC1)Cc1ccccc1S2 (configuration not stated) -0.9%
Nc1ccc(S(=O)(=O)Nc2ccnn2-c2ccccc2)cc1 -1.7%
CC1CCN(CC[C@H]2CCCN2S(=O)(=O)c2cccc(O)c2)CC1 -3.7%
NCC1OC(O[C@@H]2[C@H](O)C(OC3C(O)C(N)CC(N)C3OC3OC(CO)C(O)C(O)C3N)O[C@@H]2CO)C(N)C(O)C1O (some centres not stated) -3.5%
NCCc1cnc[nH]1 -5%
O=C1C(SCCO)=C(SCCO)C(=O)c2ccccc21 -58.7%
N[C@H](C(=O)O)c1cc(O)cc(O)c1 -6.1%
CCOC(=O)N1CCC(=C2c3ccc(Cl)cc3CCc3cccnc32)CC1 -1.5%
NC(CCCP(=O)(O)O)C(=O)O (configuration not stated) 0%
Nc1ncnc2c1ncn2[C@@H]1O[C@H](COP(=O)(O)CP(=O)(O)OP(=O)(O)O)[C@H](O)C1O (some centres not stated) -6.5%
O=C1NC(=O)/C(=C/c2ccc3c(c2)OC(F)(F)O3)S1 -1.5%
COc1ccc2c(c1)c(CC(=O)O)c(C)n2Cc1ccc(Cl)cc1 -5.1%
C#CCN(C)Cc1ccccc1 -0.7%
CN1CC(=O)N/C1=N\C(=O)Nc1cccc(Cl)c1 -0.1%
CN1C(=O)CC[C@H]1c1cccnc1 -4%

inhibition, active:
CCCCCC(O)c1cccc(OCc2ccc3ccccc3n2)c1 (configuration not stated) 2.8%
CNCC[C@H](Oc1ccc(C(F)(F)F)cc1)c1ccccc1 11.2%
NC(=O)CNCCC(c1ccccc1)c1ccccc1 2.2%
COc1cc2c(cc1OC)C1CC(=O)C(CC(C)C)CN1CC2 (configuration not stated) 2.6%
O=c1[nH]ccc2c(O)cccc12 4.1%
O=c1[nH]cnc2[nH]ncc12 7.1%
Clc1ccc(N2CCN(Cc3c[nH]c4ncccc34)CC2)cc1 24.1%
O=C(O)c1cc2cc(F)ccc2[nH]1 6.8%
C[C@]12CC[C@@H]3c4ccc(O)cc4CC[C@H]3[C@@H]1CC[C@@H]2O 5.6%
CCCCCCCCCCC/C=C\C(C)(C)/C=C\CCCC(=O)O 9.1%
CNC[C@H](O)c1ccc(O)c(O)c1 8.4%
Cc1cn([C@H]2C[C@@H](N=[N+]=[N-])[C@@H](CO)O2)c(=O)[nH]c1=O 1.9%
CC[C@@H](CO)Nc1nc(NCc2ccccc2)c2ncn(C(C)C)c2n1 6.3%
O=C(O)Cc1c[nH]c2ccc(O)cc12 15.6%
O=C1C2C=CC=CC2=NC(=S)N1CCN1CCC(=C(c2ccc(F)cc2)c2ccc(F)cc2)CC1 (configuration not stated) 4.4%
O=C1c2ccccc2-c2n[nH]c3cccc1c23 12.7%
O=c1c(O)c(-c2ccc(O)cc2O)oc2cc(O)cc(O)c12 41.5%
OC[C@H]1O[C@@H](n2cnc3cncnc32)[C@H](O)[C@@H]1O 4.9%
C1COC(NC(C2CC2)C2CC2)=N1 0.6%
CCOC(=O)[C@H](CCc1ccccc1)N[C@@H](C)C(=O)N1[C@H](C(=O)O)C[C@H]2CCCC[C@@H]21 2.6%
CN1CCC(=C2c3ccccc3C=Cc3ccccc32)CC1 2.2%
CC(COc1ccccc1)N(CCCl)Cc1ccccc1 (configuration not stated) 9.5%
CN1CCN(CCCN2c3ccccc3Sc3ccc(C(F)(F)F)cc32)CC1 27.4%
Cc1cc2c(cc1Cl)N(C(=O)Nc1ccc(Oc3cccnc3C)nc1)CC2 1.2%
CC(C)CC(NP(=O)(O)O[C@@H]1O[C@@H](C)[C@H](O)[C@@H](O)[C@H]1O)C(=O)NC(Cc1c[nH]c2ccccc12)C(=O)O (some centres not stated) 4.6%
OCCN1CCN(CCCN2c3ccccc3C=Cc3ccccc32)CC1 6.4%
NC(C(=O)N[C@@H]1C(=O)N2C(C(=O)O)=C(Cl)CS[C@H]12)c1ccccc1 (some centres not stated) 0.4%
CCc1cccc(N(C)C(N)=Nc2cccc3ccccc23)c1 8.7%
CC(C)NNC(=O)c1ccncc1 1.1%
Cc1nc(N=NC2=[C+]C3=C(C=C([N+](=O)[O-])[C+]=C3S(=O)(=O)[O-])C(S(=O)(=O)[O-])=[C+]2)c(COP(=O)([O-])O)c(C=O)c1O 2.8%
Nc1ccc(-c2ccc3ccccc3n2)cc1 14.6%
CCC(NC(C)C)C(O)c1ccc(O)c(O)c1 (configuration not stated) 6.4%
N#C/C(=C\c1ccc(O)c(O)c1)C(=O)Nc1ccccc1 26.5%
C#C[C@]1(O)CC[C@H]2[C@@H]3CCC4=Cc5oncc5CC4(C)[C@H]3CCC21C (some centres not stated) 3.6%
C[C@H]1O[C@@H](n2cc(F)c(=O)[nH]c2=O)[C@H](O)[C@@H]1O 4.5%
CCCCCCCCCCCCCCC[C@H](O)[C@H](N)CO 7.8%
CC(=O)N1CCN(c2ccc(OC[C@H]3CO[C@](Cn4ccnc4)(c4ccc(Cl)cc4Cl)O3)cc2)CC1 9.3%
N#CC(=C(\N)Sc1ccccc1N)/C(C#N)=C(/N)Sc1ccccc1N 44.1%
CC(C(=O)O)c1ccc(CC2CCCC2=O)cc1 (configuration not stated) 0.1%
O=C(c1ccc(OCCN2CCCCC2)cc1)c1c(-c2ccc(O)cc2)sc2cc(O)ccc12 20.1%
O=Nc1c(-c2c(O)[nH]c3cc(Br)ccc23)[nH]c2ccccc12 27.6%
C[C@@H](NCCc1ccc(O)cc1)[C@@H](O)c1ccc(O)cc1 3.9%
O=c1ccc2ccc(O)c(O)c2o1 31.6%
CN1CCN(c2nc3cc(C(F)(F)F)ccc3n3cccc23)CC1 6.5%
O=c1[nH]c(=S)[nH]c(-c2ccccc2)c1Cc1c(O)ccc2ccccc12 9%
C=C1C[C@@]23CC[C@H]4[C@@](C)(CCC[C@@]4(C)C(=O)OC4OC(CO)C(O)C(O)C4O)[C@@H]2CCC1(OC1OC(CO)C(O)C(O)C1OC1OC(CO)C(O)C(O)C1O)C3 (some centres not stated) 5.4%
CN1[C@@H](CC(=O)c2ccccc2)CCC[C@H]1C[C@H](O)c1ccccc1 4.3%
Nc1nc2c(cnn2CCc2ccccc2)c2nc(-c3ccco3)nn12 1.8%
CC[N+](CC)(CC)CC 0.9%
N#C/C(=C\c1ccc(O)c(O)c1)C(=O)NCCCc1ccccc1 21%
O=C(CCNNC(=O)c1ccncc1)NCc1ccccc1 3.1%
NC(=NCc1ccccc1)NC(=O)c1nc(Cl)c(N)nc1N 4.4%
CC(=O)/C=C1\C(=O)N(C)c2ccccc21 7.8%
O=c1[nH]cc(F)c(=O)[nH]1 0.8%
Cc1cc(C(C)(C)C)cc(C)c1CC1=NCCN1 3.9%
Cc1cc2c(cc1Cl)N(C(=O)Nc1ccnc3ccccc13)CC2 16.8%
O=c1cc(-c2ccccc2F)[nH]c2cc3c(cc12)OCO3 4.4%
NC(=O)c1cnccn1 0.9%
NC(=O)OCC(COC(N)=O)c1ccccc1 1.7%
C[C@H]1CC2C3CCC4=CC(=O)C=C[C@]4(C)[C@@]3(Cl)[C@@H](O)C[C@]2(C)[C@@]1(O)C(=O)CO (some centres not stated) 8.8%
CCCCCCCCCCCCCCCCCCOC[C@H](COP(=O)([O-])OCC[N+](C)(C)C)OC 3.3%
CSc1nc(N)c2ncn([C@@H]3O[C+](COP(=O)([O-])OP(=O)(O)O)[C@H](O)C3O)c2n1 (some centres not stated) 0.7%
CC1CC2C3CCC4=CC(=O)C=C[C@]4(C)[C@@]3(F)[C@@H](O)C[C@]2(C)[C@@]1(O)C(=O)CO (some centres not stated) 2.3%
O=C(c1cc(O)c(O)c([N+](=O)[O-])c1)c1ccccc1F 14.2%
Cc1ccc2c(c1)C(N1CCN(C)CC1)=Nc1cccnc1N2 15.5%
CCCCCCCC/C=C\CCCCCCCC(=O)NCCO 6.9%
CN(C)CCN(Cc1cccs1)c1ccccn1 7%
